Assay outcomes from PubChem BioAssay.
miR-21 act – qHTS Assay for Modulators of miRNAs and/orActivators of miR-21. HeLa miR-21 FLuc reporter, luciferase, 48 h. Potency, µM (titrated, usually from 38.3 µM), for the others: at the top dose activity change, positive = activation, hits mostly activators. 340,000 tested, under 10 active. AID 2288, 2010;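 note: % of control where 0% means no effect; miR-21 action dims this reporter so a rising signal means less miR-21 action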
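HeLa cells endogenously expressing miR-21, stably carrying CMV-driven firefly luciferase with a downstream miR-21 binding site, 2000 cells/well. Titrations up to approximately 40 uM, 48 hours; luciferase luminescence read.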
Sfp inh – qHTS Assay for Inhibitors of Bacillus subtilis Sfp phosphopantetheinyl transferase (PPTase) | 4'-phosphopantetheinyl transferase ffp (Bacillus subtilis), Q9F4F7 | Biochemical Sfp PPTase activity, qHTS | Potency, µM, for inactives: largest response in the series, negative = inhibition, hits mostly inhibitors | 310,000 compounds, 3.5% hits | AID 1490, 2009;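 note: the enzyme is Sfp with the accession as filed and its product quenches rhodamine fluorescence; potency is the fitted concentration of half-maximal effect; 0% = enzyme reaction without inhibitor and -100% = no enzyme wells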
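Step 1, compound plus 15 nM Sfp-PPTase, 15 min, room temperature. Step 2, add rhodamine-CoA (5 uM) and BHQ-2-YbbR (12.5 uM). Step 3, read 525/598 nm fluorescence at 0 and 30 min.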
ALDH1A1 block – qHTS Assay for Inhibitors of Aldehyde Dehydrogenase 1 (ALDH1A1); Purified ALDH1A1, NADH fluorescence, propionaldehyde substrate; AID 1030, 2008; 220,000 compounds, 7.3% hits; Potency, µM (highest dose often 75.3 µM), inactives show at the highest dose activity, negative = inhibition, most hits filed as inhibitors; active = well fitted inhibition curve with a large enough effect, not every such curve was filed as active; inconclusive = small, poorly fitted or top-dose-only effect, or another doubt; inactive = no such curve, though single readings can be large or run the other way;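 note: potency is the fitted concentration of half-maximal effect; plate controls were no enzyme wells and a reference inhibitor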
Target sequence (P00352 whole entry, looked up): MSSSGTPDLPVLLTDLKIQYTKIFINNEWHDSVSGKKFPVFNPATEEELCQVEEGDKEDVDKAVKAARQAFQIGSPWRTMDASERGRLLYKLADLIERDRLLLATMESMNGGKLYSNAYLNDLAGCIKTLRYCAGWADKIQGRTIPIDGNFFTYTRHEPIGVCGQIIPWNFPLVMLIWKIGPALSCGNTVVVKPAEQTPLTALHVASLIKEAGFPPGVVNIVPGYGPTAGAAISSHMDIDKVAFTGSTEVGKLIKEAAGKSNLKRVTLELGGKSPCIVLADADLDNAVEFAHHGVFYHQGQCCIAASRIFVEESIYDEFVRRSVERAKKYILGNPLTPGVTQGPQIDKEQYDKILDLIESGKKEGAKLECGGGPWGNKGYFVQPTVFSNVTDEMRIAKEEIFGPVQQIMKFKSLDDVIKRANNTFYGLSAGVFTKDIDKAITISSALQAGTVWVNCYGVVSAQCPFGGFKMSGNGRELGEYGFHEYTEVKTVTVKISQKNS
LMNA splice mod – qHTS Assay for Modulators of Lamin A Splicing; HeLa LMNA splicing GFP/RFP minigene ratio, 48 h; Potency, µM (doses to about 46.1 µM), for inactives: top-dose ratio change, negative = inhibition, hits mostly inhibitors; 200,000 compounds, 0.01% hits; active = well fitted inhibition curve with a large enough effect in the signal ratio, with a control signal flat, not every such curve was filed as active; inconclusive = small, poorly fitted or top-dose-only effect, or effect the other way, or a change in a side signal; the % refers to the signal ratio; note: potency is the fitted concentration of half-maximal effect; % is set by controls: 0 for no effect and ±100 for the full control effect
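Read-out is the ratio of GFP to DsRed2 object intensity, acquired by 488 nm laser-scanning cytometry on HeLa lamin A-EGFP minigene reporter cells. Compound incubation 48 hrs at 37 °C in Opti-MEM with 2% FBS; DMSO 0.5% final.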
G9a block – qHTS Assay for Inhibitors of Histone Lysine Methyltransferase G9a. G9a H3K9 monomethylation, AlphaScreen, 2 h. 350,000 compounds, 8.8% hits. Histone-lysine N-methyltransferase EHMT2 (Homo sapiens), Q96KQ7. Potency, µM (top dose mostly 102 µM), for the others: at the top dose activity, negative = inhibition, hits mostly inhibitors; note: potency is the fitted concentration of half-maximal effect; % is set by controls: 0 for no effect and ±100 for the full control effect; nearly all actives have a fitted effect of over 75% in size
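G9a (20 nM) was preincubated 15 min with compound, then reacted 2 h at room temperature with 500 nM biotin-H3K9 peptide and 20 µM SAM. Monomethyl-H3K9 detected by AlphaScreen using anti-H3K9me1 antibody.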
JMJD2E inh – qHTS Assay for Inhibitors of Human Jumonji Domain Containing 2E (JMJD2E). AID 2147, 2009. JMJD2E catalytic domain, FDH-coupled NADH fluorescence (FDH is formaldehyde dehydrogenase). Potency, µM (highest dose often 57.1 µM), inactives show at the top dose activity change, negative = inhibition, most hits filed as inhibitors. Lysine-specific demethylase 4E (Homo sapiens), B2RXH2. 230,000 compounds, 1.6% hits; active = well fitted inhibition curve with a large enough effect, not every such curve was filed as active; inconclusive = small, poorly fitted or top-dose-only effect, or another doubt; inactive = no such curve, though single readings can be large or run the other way;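 note: potency is the fitted concentration of half-maximal effect; 0% = wells with enzyme and -100% = buffer wells without enzyme; nearly all actives have a fitted effect of over 50% in size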
Starred values were filed as active, the others as inactive; ? = inconclusive; · = no result given; [ ] = dose if it differs, or a comment. Hits are enriched below; roughly 13% of the tested compounds scored in any of these assays. Unless noted, calls come from the whole dose curve; as a rule, active = well fitted curve in the direction sought with a large enough effect; inconclusive = small, poorly fitted or top-dose-only effect, or another doubt; inactive = no such curve, though single readings can be large; an effect the other way counts as inactive or inconclusive.

SMILES	miR-21 act	Sfp inh	ALDH1A1 block	LMNA splice mod	G9a block	JMJD2E inh
CCC1(c2ccc(F)cc2)NC(=O)N(CC(=O)N(C)C2CCS(=O)(=O)C2)C1=O (stereo not drawn)	·	·	·	·	-8%	·
COc1ccc(OCC(=O)N(Cc2cccc(OC)c2)C2CCS(=O)(=O)C2)cc1 (stereo not drawn)	-3%	·	·	·	-2%[59 µM]	·
CCc1nc(Nc2cccc(OC)c2)c2oc3ccccc3c2n1	-2%	?	·	·	8%	·
COc1ccc(O)c(/C=N/NC(=O)c2c(C)nnn2-c2nonc2N)c1	3%	-17%	3%	?	79µM*	?
Cc1nc2ccccn2c1-c1csc(NCc2ccco2)n1	2%	?	22µM*	?	8.9µM*	?
COc1cc(S(=O)(=O)Nc2ccc(C)cc2)ccc1N=Cc1c(C)[nH]n(-c2ccccc2)c1=O	-8%	9%	-9%	-15%	-86%[59 µM]	-4%
Cc1n[nH]c(C)c1S(=O)(=O)N1CCCC(C(=O)Nc2ccc(Cl)cc2)C1 (stereo not drawn)	24%	·	·	·	7%[59 µM]	·
C=C(C)C(O)/C=C/CCCCCCC (stereo not drawn)	·	11%	12%[13.5 µM]	·	·	·
O=C(O)c1ccc(N2C(=O)CC(N3CCN(c4cccc(Cl)c4)CC3)C2=O)cc1 (stereo not drawn)	-7%	-6%	·	·	11%[0.501 µM]	·
CCOc1ccc(OCCN(C)Cc2ccccc2)cc1	-5%	-15%	-10%	2%	4µM*	-15%
C/C(=N\NC(=O)Cn1ccc(C(F)(F)F)n1)c1ccco1	6%	-20%	6%	12%[46 µM]	30%	-3%
COCCNc1cc(-c2ccccc2C)ncn1	·	-20%	?	-5%	2%[0.501 µM]	·
COc1ccc(-c2noc(CC(=O)N(C)c3cccc(C)c3)n2)cc1	-5%	·	·	·	6%[59 µM]	·
Cc1ccccc1-n1c(=O)c2ccccc2n2c(=O)[nH]nc12	-27%	-2%	7%	-10%	12%[59 µM]	12%
CN(C)/C=C/c1onc(-c2ccccc2Cl)c1C#N	-16%	-11%	6.3µM*	?	7%	?
CCOC(=O)/C=C(\C)Sc1cc(O)c2ccccc2c1O	?	7.9µM*	·	·	2.5µM*	3.5µM*
COc1cc2nc(NCc3ccc(C)cc3)n3nc(-c4ccccc4)nc3c2cc1OC	-1%	·	·	·	-25%[59 µM]	·
N.N.O=C(O)C1(C(=O)O)CCC1.[Pt+2]	·	·	·	·	0.28µM*	·
O=C(NNC(=S)Nc1ccc(F)cc1)c1cccc([N+](=O)[O-])c1	-24%	5%	-6%	·	45µM*	2%
COc1ccccc1OCc1nc(C#N)c(NCc2ccc(C)cc2)o1	-16%	·	·	·	11µM*	·
O=C(O)c1ccc(NC(=S)NC(NC(=O)c2ccco2)C(Cl)(Cl)Cl)cc1 (stereo not drawn)	-11%	-7%	40µM*	15%	14%[0.501 µM]	2%
CCCc1c(O)nc(SCCN(CC)CC)n(C(=O)c2ccccc2)c1=O	-3%	-28%	-15%	-3%	79µM*	-2%
O=C(CNCC1CCCO1)Nc1ccccc1N1CCCCCC1 (stereo not drawn)	-10%	-9%	-4%	7%	45µM*	5%
COC(=O)N/N=C/c1cc(C)n(-c2ccccc2)c1C	-56%	3%	-10%	?	-16%[59 µM]	?
